20 molecules from PMC9911399, “Two distinct binding modes provide the RNA-binding protein RbFox with extraordinary sequence specificity” can be followed below.

Numbering of substitutions follows the chain as printed; changes in the protein carry UniProt numbers. Over roughly 16,000 sequences, “ka relative to ugcaugu” has its median near 0.0091; the highest 2% begin near 0.032. The entries come from a sample that favours the highest values as a whole.

The chains are these.
T1: RBFOX1 RRM (Homo sapiens, UniProt Q9NWB1 109-208)
T1 sequence: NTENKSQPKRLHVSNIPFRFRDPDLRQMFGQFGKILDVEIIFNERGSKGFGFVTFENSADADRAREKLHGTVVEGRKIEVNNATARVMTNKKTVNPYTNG

B1: ACAACCU (DNA:RNA)
RNA: GGGAGACCGGAAUUCAGAUUGUCCACAACCUUUAAAUCCCGUCGUAGCCACCA
DNA 1: CAATCTGAATTCCGGTCTCCC
DNA 2: TGGTGGCTACGACGGGATT
B2: AGCGAAA (DNA:RNA)
RNA: B1 RNA with C26G, A27C, A28G, C29A, C30A, U31A
DNA 1: CAATCTGAATTCCGGTCTCCC
DNA 2: TGGTGGCTACGACGGGATT
B3: UUUUUGU (DNA:RNA)
RNA: B1 RNA with A25U, C26U, A27U, A28U, C29U, C30G
DNA 1: CAATCTGAATTCCGGTCTCCC
DNA 2: TGGTGGCTACGACGGGATT
B4: UCGUCCC (DNA:RNA)
RNA: B1 RNA with A25U, A27G, A28U, U31C
DNA 1: CAATCTGAATTCCGGTCTCCC
DNA 2: TGGTGGCTACGACGGGATT
B5: ACAGACA (DNA:RNA)
RNA: B1 RNA with A28G, C29A, U31A
DNA 1: CAATCTGAATTCCGGTCTCCC
DNA 2: TGGTGGCTACGACGGGATT
B6: UCACUAC (DNA:RNA)
RNA: B1 RNA with A25U, A28C, C29U, C30A, U31C
DNA 1: CAATCTGAATTCCGGTCTCCC
DNA 2: TGGTGGCTACGACGGGATT
B7: GGCAAAG (DNA:RNA)
RNA: B1 RNA with A25G, C26G, A27C, C29A, C30A, U31G
DNA 1: CAATCTGAATTCCGGTCTCCC
DNA 2: TGGTGGCTACGACGGGATT
B8: UGUCGUC (DNA:RNA)
RNA: GGGAGACCGGAAUUCAGAUUGUCCUGUCGUCUUAAAUCCCGUCGUAGCCACCA
DNA 1: CAATCTGAATTCCGGTCTCCC
DNA 2: TGGTGGCTACGACGGGATT
B9: UGGAGUG (DNA:RNA)
RNA: B8 RNA with U27G, C28A, C31G
DNA 1: CAATCTGAATTCCGGTCTCCC
DNA 2: TGGTGGCTACGACGGGATT
B10: UGGAGAU (DNA:RNA)
RNA: B8 RNA with U27G, C28A, U30A, C31U
DNA 1: CAATCTGAATTCCGGTCTCCC
DNA 2: TGGTGGCTACGACGGGATT
B11: UGGAAUG (DNA:RNA)
RNA: B8 RNA with U27G, C28A, G29A, C31G
DNA 1: CAATCTGAATTCCGGTCTCCC
DNA 2: TGGTGGCTACGACGGGATT
B12: UGUCGUG (DNA:RNA)
RNA: B8 RNA with C31G
DNA 1: CAATCTGAATTCCGGTCTCCC
DNA 2: TGGTGGCTACGACGGGATT
B13: UGGAGAA (DNA:RNA)
RNA: B8 RNA with U27G, C28A, U30A, C31A
DNA 1: CAATCTGAATTCCGGTCTCCC
DNA 2: TGGTGGCTACGACGGGATT
B14: UGUCUUG (DNA:RNA)
RNA: B8 RNA with G29U, C31G
DNA 1: CAATCTGAATTCCGGTCTCCC
DNA 2: TGGTGGCTACGACGGGATT
B15: UGGAGAG (DNA:RNA)
RNA: B8 RNA with U27G, C28A, U30A, C31G
DNA 1: CAATCTGAATTCCGGTCTCCC
DNA 2: TGGTGGCTACGACGGGATT
B16: UGGAUCG (DNA:RNA)
RNA: B1 RNA with A25U, C26G, A27G, C29U, U31G
DNA 1: CAATCTGAATTCCGGTCTCCC
DNA 2: TGGTGGCTACGACGGGATT
B17: UGUUGUC (DNA:RNA)
RNA: B8 RNA with C28U
DNA 1: CAATCTGAATTCCGGTCTCCC
DNA 2: TGGTGGCTACGACGGGATT
B18: UGGAUCU (DNA:RNA)
RNA: B1 RNA with A25U, C26G, A27G, C29U
DNA 1: CAATCTGAATTCCGGTCTCCC
DNA 2: TGGTGGCTACGACGGGATT
B19: UGGAUCC (DNA:RNA)
RNA: B8 RNA with U27G, C28A, G29U, U30C
DNA 1: CAATCTGAATTCCGGTCTCCC
DNA 2: TGGTGGCTACGACGGGATT
B20: CAGAAAA (DNA:RNA)
RNA: B1 RNA with A25C, C26A, A27G, C29A, C30A, U31A
DNA 1: CAATCTGAATTCCGGTCTCCC
DNA 2: TGGTGGCTACGACGGGATT

The target of this assay is T1, RBFOX1 RRM. Kind of assay: EMSA; HiTS-Eq, 1 nM pool, 10 min; buffer printed only for the single-RNA assays: 10 mM Tris pH 7.5, 150 mM NaCl, 3.4 mM EDTA, 0.001% NP-40, 30 C. Particulars: tags: His6 N-terminal (pET28a); label: 5' 32P. The method, boiled down: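 These values rest on relative association constants, computed from read-count changes of each RNA species versus the control reaction and normalised to the cognate motif. Reads came from free RNA recovered by 8% native PAGE after purified RbFox RRM (wild type or mutant) at increasing concentrations was equilibrated for 10 min in 50 µL with 1 nM of a 5′-radiolabelled pool with 7 randomized nucleotides and DNA-annealed flanks.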
Background: In EMSA bound probe runs differently from free probe, usually more slowly.
B1: the binding signal is 0.000511 KA relative to UGCAUGU.
The same measure for B2: 0.0048 KA relative to UGCAUGU; for B3: 0.0281 KA relative to UGCAUGU; for B4: 0.00735 KA relative to UGCAUGU.
B5: the binding signal is 0.00018 KA relative to UGCAUGU.
As for B6, the figure is 0.000713 KA relative to UGCAUGU.
Take B7: the binding signal is 0.00447 KA relative to UGCAUGU.
The same measure for B8: 0.0214 KA relative to UGCAUGU; for B9: 0.0323 KA relative to UGCAUGU.
For B10, the binding signal is 0.0283 KA relative to UGCAUGU.
Take B11: the binding signal was 0.0953 KA relative to UGCAUGU.
The same measure for B12: 0.0277 KA relative to UGCAUGU; for B13: 0.0194 KA relative to UGCAUGU; for B14: 0.0447 KA relative to UGCAUGU.
The same measure for B15: 0.0249 KA relative to UGCAUGU; for B16: 0.0333 KA relative to UGCAUGU; for B17: 0.0242 KA relative to UGCAUGU.
As for B18, the figure is 0.0236 KA relative to UGCAUGU; as for B19, 0.0229 KA relative to UGCAUGU; as for B20, 0.000855 KA relative to UGCAUGU.
